Where “and” joins values, the source holds several entries; their conditions need not be identical. Identical values can stand only once. Results filed as inconclusive are left out. Some structures have more than one record in an assay (separate samples or runs), and their calls can disagree. Calls of active or inactive are those of the source. Unless noted, the call rests on the fitted dose curve; in most records, active means well fitted curve in the direction sought with a large enough effect in the repeat runs; inconclusive means weak or mixed curves; inactive means no such curve, though single readings can be large; an effect the other way counts as inactive or inconclusive.

A short description of test [1]: qHTS assay to identify small molecule agonists of the vitamin D receptor (VDR) signaling pathway - cell viability counter screen (AID 743224). Further: nearly all actives have a fitted effect of over 50% in size. Further: potency means the concentration at half of the fitted maximal effect. The essentials:
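Counter screen run in the same wells as the VDR-bla reporter assay: CellTiter-Glo luminescence, 30 min at room temperature, after 16 h compound treatment at 37C of cells pre-plated for 4 h.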

Test [2] can be described thus: qHTS assay to identify small molecule agonists of the NFkB signaling pathway - cell viability counter screen (AID 1159515; calls by dose curve; further: nearly all actives have a fitted effect of over 55% in size; further: potency means the concentration at half of the fitted maximal effect). An outline of the steps:
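Read by CellTiter-Glo luminescence (30 min, room temperature) in the wells also used for the beta-lactamase FRET read. ME-180 NFkB-bla cells at 2,000 per well were plated overnight, then exposed to compound for 5 hr at 37 C.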
Background: In qHTS, concentration-response curves come from the screen itself.

The nature of test [3]: qHTS assay to identify small molecule agonists of the AP-1 signaling pathway - cell viability counter screen (AID 1159525; calls by dose curve; further: nearly all actives have a fitted effect of over 55% in size; further: potency means the concentration at half of the fitted maximal effect). An outline of the steps:
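Each titration point was normalised to DMSO and tetra n-octyl ammonium bromide controls. The read was Cell Titer Glo luminescence after 30 min at RT, following 5 h compound exposure of ME-180 AP-1-bla cells at 37 °C.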

Test [4] is described as follows: qHTS assay to identify small molecule agonists of the AP-1 signaling pathway (AID 1159526; calls by dose curve; further: on the % scale 0 is the no-effect control and ±100 the full control effect).
Test [5] is described as follows: qHTS assay to identify small molecule agonists of the RXR signaling pathway - cell viability counter screen (AID 1159529). Further: nearly all actives have a fitted effect of over 50% in size. Further: potency means the concentration at half of the fitted maximal effect. The essentials:
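Same-well viability check after the LiveBLAzer FRET read: CellTiter-Glo added, luminescence measured after 30 min at room temperature. Reporter HEK 293T cells had been treated with compounds for 16 hr following a 5 hr preincubation.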

A short description of test [6]: qHTS assay to identify small molecule antagonists of the retinoid acid receptor (RAR) signaling pathway - cell viability counter screen (AID 1159551). Further: nearly all actives have a fitted effect of over 35% in size. Further: potency means the concentration at half of the fitted maximal effect. The essentials: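 Cytotoxicity counter screen: ATP content quantified by CellTiter-Glo luminescence in C3RL4 cells treated 6 hr at 37 C with compound and retinol (1 uM final). Cells plated at 1,000/well and cultured overnight before dosing.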

A short description of test [7]: qHTS assay to identify small molecule antagonists of the retinoic acid receptor (RAR) signaling pathway (AID 1159552; further: nearly all actives have a fitted effect of over 50% in size; further: potency means the concentration at half of the fitted maximal effect). An outline of the steps: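 Readout: luciferase luminescence, 30 min post-reagent at RT. Setup: C3RL4 RARE reporter cells, compounds plus retinol 1 uM final, 6 hr incubation at 37 C and 5% CO2.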
Test [8] in a line: qHTS assay to identify small molecule antagonists of the estrogen related receptor signaling pathway with the pleiotropic PPARgamma coactivator (PGC) cell viability counter screen (AID 1224822; further: potency means the concentration at half of the fitted maximal effect). The essentials: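 Viability counter-screen read by fluorescence intensity after 30 min with CellTiter-Fluor at 37 C; PGC/ERR reporter cells were exposed to compounds for 17.5 h at 37 C following a 6 h preincubation.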

Test [9] in a line: qHTS assay to identify small molecule antagonists of the estrogen related receptor (ERR) signaling pathway from Tox21 library - cell viability counter screen (AID 1224834). Further: nearly all actives have a fitted effect of over 30% in size. Further: potency means the concentration at half of the fitted maximal effect. An outline of the steps:
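CellTiter-Fluor fluorescence, read after 30 min at 37 C, measures viability of ERR cells. Cells plated at 2,000/well and incubated 6 h before pin-tool compound addition, then exposed 17.5 hours at 37 C.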

Test [10] in a line: qHTS assay to identify small molecule antagonists of the vitamin D receptor (VDR) signaling pathway - cell viability counter screen (AID 743225). Further: nearly all actives have a fitted effect of over 50% in size. Further: potency means the concentration at half of the fitted maximal effect. The essentials:
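Luminescent cell viability (CellTiter-Glo) in VDR-bla HEK 293T cells after 16 h compound exposure at 37C in the presence of 3 nM final 1-alpha,25-dihydroxy vitamin D3.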

Test [11] in a line: qHTS assay to identify small molecule agonists of the endoplasmic reticulum stress response signaling pathway (AID 1159516; active means well fitted activation curve with a large enough effect in the signal ratio in the repeat runs, not every such curve was filed as active; the % refers to the signal ratio; further: on the % scale 0 is the no-effect control and ±100 the full control effect). The essentials:
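Ratiometric FRET readout (405 nm excitation; 460 and 530 nm emission) of a beta-lactamase gene driven by the ER stress response element, after 2 hr substrate loading. HeLa ESRE-bla cells were seeded overnight and treated with compounds for only 5 hr at 37 C.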

The nature of test [12]: qHTS assay to identify small molecule antagonists of the retinoid-related orphan receptor gamma (ROR-gamma) signaling pathway - cell viability counter screen (AID 1159520). Further: nearly all actives have a fitted effect of over 50% in size. Further: potency means the concentration at half of the fitted maximal effect. An outline of the steps: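 Tet-on ROR gamma CHO cells (1,000/well) were plated 4 hr, given compounds in DMSO for 2 hr at 37 C, then induced with 1 uM final doxycycline for 16 hr. Viability was read as ATP by CellTiter-Glo luminescence after 30 min.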

For test [13], the target named is Nuclear receptor ROR-gamma (Homo sapiens) (UniProt P51449). Nature of the test: qHTS assay to identify small molecule antagonists of the retinoid-related orphan receptor gamma (ROR-gamma) signaling pathway (AID 1159521). An outline of the steps: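 CHO cells expressing RORγ under a TET-on promoter, luciferase under RORE control. Dox 1 uM final, 16 h; compounds added 2 h prior. Luminescence decrease measured.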

Test [14] has as its target Retinoic acid receptor RXR-alpha (Homo sapiens) (UniProt P19793). Nature of the test: qHTS assay to identify small molecule agonists of the RXR signaling pathway (AID 1159527; calls by dose curve; further: on the % scale 0 is the no-effect control and ±100 the full control effect; nearly all actives have a fitted effect of over 35% in size). The essentials:
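Beta-lactamase reporter assay, agonist format. Engineered HEK 293T line, charcoal-stripped FBS at 2%, overnight (16 hr) exposure, fluorescence at 460 and 530 nm after 405 nm excitation.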

Test [15] deals with Luciferin 4-monooxygenase (Photinus pyralis) (UniProt P08659). Nature of the test: qHTS assay to identify small molecule inhibitors of firefly luciferase (AID 1224835). Further: nearly all actives have a fitted effect of over 25% in size. Further: potency means the concentration at half of the fitted maximal effect. The essentials:
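Quantitative HTS format; KM concentrations of both substrates. Purified P. pyralis FLuc activity quantified from luminescence images.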

A short description of test [16]: qHTS assay to identify small molecule agonists of the endoplasmic reticulum stress response signaling pathway - cell viability counter screen (AID 1159517; calls by dose curve). The essentials:
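Cytotoxicity of test compounds toward ESRE-bla HeLa cells was assessed after 5 hr exposure. The luminescent CellTiter-Glo signal was measured 30 min after reagent addition.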

A short description of test [17]: qHTS assay to identify small molecule agonists of the retinoic acid receptor (RAR) signaling pathway (AID 1159553). Further: potency means the concentration at half of the fitted maximal effect. On activation: on the % scale 0 is the no-effect control and ±100 the full control effect. The essentials:
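Luminescence was measured 30 min after luciferase reagent addition at room temperature. Before that, C3RL4 reporter cells (1,000 per well, plated overnight) were treated with compound for 6 hr at 37 C and 5% CO2.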

Chain of Retinoic acid receptor RXR-alpha (Homo sapiens) (P19793 whole entry, looked up): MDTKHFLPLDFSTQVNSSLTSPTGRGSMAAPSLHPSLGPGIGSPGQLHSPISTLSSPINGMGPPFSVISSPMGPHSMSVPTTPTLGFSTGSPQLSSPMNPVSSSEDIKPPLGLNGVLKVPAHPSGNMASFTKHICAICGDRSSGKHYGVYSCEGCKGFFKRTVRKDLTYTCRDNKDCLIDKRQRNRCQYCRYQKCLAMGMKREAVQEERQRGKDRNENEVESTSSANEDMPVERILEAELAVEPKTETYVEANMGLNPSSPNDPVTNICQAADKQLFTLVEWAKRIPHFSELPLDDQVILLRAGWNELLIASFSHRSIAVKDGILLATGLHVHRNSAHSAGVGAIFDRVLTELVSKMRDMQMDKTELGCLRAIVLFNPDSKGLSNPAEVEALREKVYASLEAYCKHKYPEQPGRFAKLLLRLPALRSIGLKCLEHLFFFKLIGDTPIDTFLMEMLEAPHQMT
Chain of Luciferin 4-monooxygenase (Photinus pyralis) (P08659 whole entry, looked up): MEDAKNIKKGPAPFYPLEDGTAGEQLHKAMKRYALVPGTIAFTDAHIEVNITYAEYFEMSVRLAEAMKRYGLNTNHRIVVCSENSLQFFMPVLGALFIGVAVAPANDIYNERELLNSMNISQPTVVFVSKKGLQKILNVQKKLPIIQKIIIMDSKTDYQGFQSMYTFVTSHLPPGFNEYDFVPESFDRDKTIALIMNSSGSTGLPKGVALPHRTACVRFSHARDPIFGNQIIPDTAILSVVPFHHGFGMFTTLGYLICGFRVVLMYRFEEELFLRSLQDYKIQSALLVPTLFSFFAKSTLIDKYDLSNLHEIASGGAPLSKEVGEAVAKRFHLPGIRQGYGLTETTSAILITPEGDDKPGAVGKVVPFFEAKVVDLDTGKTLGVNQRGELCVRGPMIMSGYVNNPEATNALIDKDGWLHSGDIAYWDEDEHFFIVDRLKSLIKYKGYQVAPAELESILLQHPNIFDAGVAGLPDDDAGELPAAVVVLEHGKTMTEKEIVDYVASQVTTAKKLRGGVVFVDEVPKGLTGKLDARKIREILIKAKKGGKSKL

As for `CCN(CC)CCNC(=O)c1c(C)[nH]c(/C=C2\C(=O)Nc3ccc(F)cc32)c1C`, the Potency in test [1] is 29.8 µM (active); in test [5] it was 7.56 µM (active); in test [6], 33.5 µM (active); in [7] it was 26.6 µM (active); in test [8] it was 8.74 µM (active); in test [9], 10.6 µM (active). In addition, the Potency result in test [2], in test [3] and in test [4] was “inactive” each time.
For the compound `CCC(C)(C)C1CCCCC1OC(C)=O` (configuration not stated), in test [1], the Potency is 38.9 µM (active). The Potency result in [10], in [12], in test [13], in [3], in test [4] and in test [14] was “inactive” in each case. Also, the Potency entry in [5], in test [6], in test [7], in [9] and in [15] was “inactive” throughout. Further, the call in test [11] was inactive.
On to `C/C=C(\C)C(=O)OCc1ccccc1`, for which the Potency entry in test [10], in test [16], in test [12], in [13], in test [3] and in [4] was “inactive” each time. Besides, the Potency entry in test [14], in test [5], in test [6], in test [7] and in test [9] was “inactive” in each case. Further, the result in test [11] was inactive. Moreover, the Potency in test [15] is 63.3 µM (active).
As for `NC(=NCCCCCCN=C(N)/N=C(\N)Nc1ccc(Cl)cc1)/N=C(\N)Nc1ccc(Cl)cc1`, the Potency was 35.3 µM (active) [middle of 4 runs] in test [10]; 54 µM (active) and 54.2 µM (active) and inactive in [12]; 34.3 µM (active) and inactive in test [3]; 54.2 µM (active) [middle of 4 runs] in test [9]. Moreover, the compound was called inactive in test [11]. Moreover, the Potency entry in test [4] and in test [15] was “inactive” each time.
For the compound `Nc1ccc(N)c2ccccc12`, the Potency in test [1] was 19.5 µM (active); in [10], 43.6 µM (active); in [2] it was 11 µM (active); in test [3] it was 54.9 µM (active); in test [5] it was 21.8 µM (active); in test [6], 68.5 µM (active). The Potency in test [9] is 30.6 µM (active). The Potency result in test [15] was “inactive”.
Regarding `O=C1c2ccccc2Cc2ccccc21`, the Potency entry in test [1], in [10], in test [16], in test [12], in test [13] and in [3] was “inactive” throughout. For the same compound, the Potency entry in test [4], in test [14], in test [5], in test [6], in [7] and in [15] was “inactive” each time. In addition, the outcome in [11] was inactive.
For `O=C(O)c1ccc(Cl)c(Cl)c1`, the Potency entry in test [1], in test [10], in [16], in test [12], in test [13] and in test [3] was “inactive” each time. In addition, the Potency entry in test [4], in test [14], in test [5], in test [6], in test [7] and in test [17] was “inactive” each time. Further, the Potency entry in test [9] and in test [15] was “inactive” in each case. The compound was classed as inactive in test [11].
Take `CCCCCCCC(=O)[O-].CCCCCCCC(=O)[O-].[Zn+2]`: the Potency entry in test [1], in [10], in test [16], in test [12], in test [13] and in test [3] was “inactive” in each case. The Potency entry in test [4], in [14], in test [5], in test [6] and in test [9] was “inactive” throughout. Further, the result in test [11] was inactive. In addition, the Potency in [15] is 34.7 µM (active).
Take `NNC(=O)c1cccc(C(=O)NN)c1`: the Potency result in test [1], in test [10], in test [16], in test [12], in test [13] and in test [3] was “inactive” throughout. The Potency entry in test [4], in [14], in test [5], in [6], in test [7] and in test [9] was “inactive” in each case. Besides, the Potency entry in [15] is “inactive”. Also, the compound was called inactive in test [11].
For the compound `C1CCCC1`, the Potency entry in test [1], in test [10], in test [16], in test [12], in test [13] and in test [3] was “inactive” in each case. Besides, the Potency result in test [4], in test [14], in [5], in [7], in [17] and in test [9] was “inactive” each time. For the same compound, the Potency result in test [15] was “inactive”. Moreover, in test [11], the call was inactive.
As to `CCN(C(=O)N(CC)c1ccccc1)c1ccccc1`, the Potency result in test [1], in test [10], in [16], in test [12], in [13] and in test [3] was “inactive” throughout. Moreover, the Potency entry in test [4], in test [14], in [5], in test [6], in test [7] and in test [17] was “inactive” throughout. For the same compound, the compound was called inactive in test [11].
As to `O=c1cc(-c2ccc(O)cc2)oc2cc(O)cc(O)c12`, the Potency entry in test [10], in test [16], in test [12], in [3], in [5] and in test [7] was “inactive” throughout. The result in test [11] was inactive. The Potency in test [17] is 1.56 µM (active); in test [9], 49.2 µM (active) and 30.6 µM (active); in test [15], 10.2 µM (active) and 7.96 µM (active).
